Compound activity as filed in PubChem.
RORg inh: ROR gamma (mouse) transcription inhibition | P51450 | Drosophila S2 Gal4-RORgamma UAS-luciferase reporter, 20 h | Potency, µM (titrated, usually from 53.6 µM), for inactives: at the highest dose activity change, negative = inhibition, most hits filed as inhibitors | hit rate 5.4% among 310,000 | AID 2551; note: nearly all actives have a fitted effect of over 60% in size
Target sequence (P51450 whole entry, looked up, the tested form may be a part): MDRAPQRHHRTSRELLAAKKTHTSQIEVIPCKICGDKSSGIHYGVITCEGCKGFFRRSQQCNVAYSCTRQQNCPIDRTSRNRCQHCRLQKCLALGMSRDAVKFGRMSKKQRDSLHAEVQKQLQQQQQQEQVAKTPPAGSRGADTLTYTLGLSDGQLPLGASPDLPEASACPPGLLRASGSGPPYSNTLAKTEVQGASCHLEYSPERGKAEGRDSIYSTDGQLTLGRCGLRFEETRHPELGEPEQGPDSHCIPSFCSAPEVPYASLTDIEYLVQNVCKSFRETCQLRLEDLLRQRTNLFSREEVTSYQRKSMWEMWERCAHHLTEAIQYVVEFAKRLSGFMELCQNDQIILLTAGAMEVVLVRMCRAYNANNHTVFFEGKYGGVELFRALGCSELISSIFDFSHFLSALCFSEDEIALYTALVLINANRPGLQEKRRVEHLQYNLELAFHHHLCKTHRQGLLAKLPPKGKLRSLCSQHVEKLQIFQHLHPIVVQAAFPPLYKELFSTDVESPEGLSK
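Drosophila Schneider cells stably carrying a metallothionein-driven Gal4 DBD–ROR gamma fusion and a UAS-Photinus luciferase reporter were exposed to compound for 1 hr, then induced with copper sulfate (700 uM final) for 20 hr at ambient temperature before luminescence reading.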
KinaseGlo FLuc: Kinase-Glo luciferase inhibition (counter-screen); Kinase-Glo luciferase, ATP luminescence, 8 min; hit rate 0.28% among 200,000; Potency, µM (titrated, usually from 38.3 µM), without a hit: at the top dose activity change, negative = inhibition, hits mostly inhibitors; AID 1379; note: nearly all actives have a fitted effect of over 60% in size
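Light output from Kinase-Glo luciferase with luciferin and 10 uM ATP in 50 mM imidazole pH 7.2, KCl, MgCl2, Tween 20, BSA; compound pin-delivered, 8-min ambient incubation, then luminescence read.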
Gal4-VP16 FLuc: inhibits Gal4-VP16 luciferase reporter, ROR gamma counter-screen; Drosophila S2 Gal4-VP16 UAS-luciferase, luminescence, 20 h; Potency, µM (top dose mostly 53.6 µM), inactives show at the top dose activity, negative = inhibition, most hits filed as inhibitors; hit rate 3.5% among 310,000;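 note: Gal4-VP16 expression switched on by copper sulfate through the metallothionein promoter; nearly all actives have a fitted effect of over 50% in size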
Numbers without * were called inactive; ? = inconclusive; . = no result shown; [ ] = remark or other dose. In the library only some 6.4% were active in any assay of this set; here they are far more common. Calls come from the whole dose curve; as a rule, active = well fitted curve in the direction sought with a large enough effect; inconclusive = small, poorly fitted or top-dose-only effect, or another doubt; inactive = no such curve, though single readings can be large; an effect the other way counts as inactive or inconclusive. % is set by controls: 0 for no effect and ±100 for the full control effect; potency is the fitted concentration of half-maximal effect.

SMILES	RORg inh	KinaseGlo FLuc	Gal4-VP16 FLuc
CCOc1ccc(-c2c(C(=O)N/N=C(\C)c3ccco3)nnn2-c2nonc2N)cc1	1%	.	-12%
Cc1cc(C(=O)NNC(=O)c2ccc(C(F)(F)F)cc2)no1	6%	.	2%
COc1ccc(NCC(=O)N/N=C(\C)c2cc3ccccc3o2)cc1	?	-3%	-15%
Cc1ccc(S(=O)(=O)c2nc(NN(C)C)sc2Cl)cc1	?	-3%	-3%
COc1ccc(/C=N/Nc2ccccn2)c(OC)c1OC	?	3%	-6%
CSc1ccccc1NC(=O)c1noc(C)c1[N+](=O)[O-]	6%	.	0%
CC1CCCC(C)N1C(=O)c1cc(-c2ccc3c(c2)OCO3)on1 (stereo not given)	4%	.	0%
CCOC(=O)CCN(c1ccccc1)S(=O)(=O)c1ccc(-c2ccc(=O)[nH]n2)s1	-12%	.	-3%
CCCCc1ccc(NC(=O)Nc2cccnc2)cc1	42%	.	5%
C[C@@H](CN1c2ccccc2Sc2ccccc21)N(C)C	0%[16.9 µM]	0%[17.1 µM]	9%[17 µM]
O=C(Nc1ccc(Br)cc1)c1cccc(-n2cnnn2)c1	?	.	-4%
O=C1C(Cl)=C(NC2CCc3ccccc32)C(=O)c2ncccc21 (stereo not given)	4.5µM*	-5%	4.5µM*
COC(=O)N1C(c2ccccc2)=Cc2ccccc2C1C1(C(=O)OC)CCCC1=O (stereo not given)	20%	0%	29%
CCCCNC(=O)CC1Nc2ccccc2NC1=O (stereo not given)	-21%	0%	-12%
Fc1ccc(CNC(=S)NC2CCCCCC2)cc1	6.3µM*	1%	11µM*
CN1CCN(CCCNC(=O)Nc2ccc([N+](=O)[O-])cc2)CC1	-3%	.	1%
FC(F)(F)c1cccc(CNC(=S)Nc2ccccc2)c1	5.6µM*	1%	-18%[10 µM]
Cc1ccc(NC(=S)NCc2ccco2)c(C)c1	16µM*	.	?
COc1ccc(OCc2cccc(C(=O)NN)c2)cc1	14µM*	-11%	?
COc1cccc(CNC(=S)NC2CCCC2)c1	10µM*	.	10µM*
C/C(=N/NS(=O)(=O)c1ccccc1)c1ccc(Cl)cc1	10%	-1%	9%
C=CCNC(=O)/C(C#N)=C\c1cc(Cl)c(O)c(OCC)c1	3%	2%	-1%
C=CCn1c(CC(C)(C)C)nc2ccccc21	11µM*	0%	-6%
C/C(CC(=O)Nc1ccc(Cl)c(C(F)(F)F)c1)=N\NC(=O)c1ccccc1O	?	-1%	?
CCCCC(=O)NC(=S)Nc1cccc(NC(=O)c2ccccc2)c1	2.2µM*	-1%	7.9µM*
SMILES	RORg inh	KinaseGlo FLuc	Gal4-VP16 FLuc
O=C(O)CN(CCN(CC(=O)O)CC(=O)O)CC(=O)O.[Cu]	.	-4%[7.66 µM]	.
Cc1ccccc1NC(=S)N1CCCN(Cc2ccc(F)cc2)C1	29%	1%	-20%[10 µM]
CC(C)(C)NC(=O)C(c1ccc(F)cc1)N(Cc1ccccc1Cl)C(=O)c1ccn[nH]1 (stereo not given)	21%	1%	4%
FC(F)(F)c1cccc(NC(=S)N2CCN(c3cccc(C(F)(F)F)c3)CC2)c1	11µM*	.	-21%
CCN(CC(=O)NCc1ccc(F)cc1)CC(=O)NC1CCCC1	-2%	.	-17%
Cn1cccc1/C=N/NC(=O)c1sc2ccccc2c1Cl	0.45µM*	-4%	3.2µM*
O=[N+]([O-])c1ccc2[nH]c(O)c(N=NC3CS(=O)(=O)CC3O)c2c1 (stereo not given)	-5%	.	0%
CCOC(=O)C1(Cc2ccc(Cl)cc2)CCN(C(C)Cc2ccc(O)c(OC)c2)CC1 (stereo not given)	-12%	.	16µM*
Cc1ccc(-c2nc(P(=O)(c3ccccc3)c3ccccc3)c(N3CCOCC3)o2)cc1	3.5µM*	-1%	16µM*
O=C(c1ccccc1)N(Cc1ccc(F)cc1)Cc1nc2ccccc2c(=O)[nH]1	3.5µM*	3%	?
CC(C)(C)OC(=O)CNC(=O)c1[nH]cnc1C(=O)NC(c1ccccc1)c1ccccc1	6.3µM*	.	?
CCC(C)(C)NC(=O)C(c1ccc(C)cc1)N(CCN1CCOCC1)C(=O)CNC(=O)c1cccs1 (stereo not given)	2%	-2%	4%
CC(O)CNCc1ccc(-c2ccccc2)cc1 (stereo not given)	-16%	-9%	-4%
S=C(Nc1ccccc1Cl)N1CCN(c2ccccn2)CC1	-15%	.	-2%
O=C(COc1ccc(Cl)cc1)Nc1nnc(C2=COCCO2)o1	13µM*	-2%	-16%
COc1cccc(C(=O)NC(=S)NCc2ccco2)c1	14µM*	5%	?
C=CCCCCCCCCCCC/C=C/C(O)COC(C)=O (stereo not given)	-10%	1%	0%
CCC(=O)Oc1ccc(NC(=O)c2ccco2)cc1	-22%	?	-4%
O=S(=O)(NCc1ccncc1)c1ccccc1	18%	7%	16µM*
CCOC(=O)CCNC(=O)N1CCCC(CNS(=O)(=O)c2cccs2)C1 (stereo not given)	17%	0%	-12%
Cc1cc(Cl)ccc1NC(=S)NCc1ccccc1	4µM*	1%	4%[0.365 µM]
CC(C)(C)NC(=O)Cn1nnc(-c2ccc(OCc3c(F)cccc3Cl)cc2)n1	?	.	-27%
CC(=O)Nc1ccc(NC(=S)Nc2ccc(Br)cc2)cc1	-22%	.	1%
COc1ccc(CNC(=O)C(c2ccccc2F)N(C(=O)c2csnn2)C2CC2)cc1 (stereo not given)	20%	.	-4%
Cc1ccc(C(=O)Nc2c(N)nc(SCC(=O)NCC3CCCO3)[nH]c2=O)cc1 (stereo not given)	0%	.	-6%
SMILES	RORg inh	KinaseGlo FLuc	Gal4-VP16 FLuc
COc1ccc(/C=N/NC(=O)c2ccn[nH]2)cc1COc1ccc(F)cc1	19%	-4%	-7%
CN(C)c1ccc(C(=O)/C=C/c2ccc(Br)cc2)cc1	?	-3%	7%
CC(C)NC(=O)CN1C(=O)c2ccccc2S1(=O)=O	1%	1%	-9%
O=c1[nH]c2ccc(Cl)cc2c(-c2ccccc2)c1SC(=S)N1CCCCC1	5.6µM*	-1%	7.1µM*
Cc1cc(Br)cc(/C=N/NC(=O)c2ccc3c(c2)OCO3)c1O	2.5µM*	.	3.5µM*
COC(=O)CCCC(=O)N1CCC(CO)(CCc2ccccc2)CC1	-12%	.	-1%
O=C(COc1cccnc1[N+](=O)[O-])NCc1cccs1	3%	1%	2%
CC(=O)NC12CC3CC(C1)CC(C(=O)OCC(=O)c1ccc4c(c1)OCCO4)(C3)C2	14µM*	-4%	?
CS(=O)(=O)Nc1cccc(-c2nccc(-n3ccnc3)n2)c1	-19%	-1%	-10%
COc1ccc(NC(=S)NCc2ccc3c(c2)OCO3)cc1	13µM*	3%	?
O=C(CN(C(=O)c1csnn1)c1ccccc1Cl)NC1CCCC1	11%	.	-3%
Cc1cc(C(=O)N/N=C/c2ccc(-c3ccc([N+](=O)[O-])cc3C)o2)n[nH]1	-22%	.	-11%
O=C(O)c1c(Cl)c(Cl)c(Cl)c(Cl)c1-c1c2cc(I)c(=O)c(I)c-2oc2c(I)c(O)c(I)cc12	14µM*	13µM*	?
CCOc1ccc(NC(=O)CN(C)c2ccc(S(=O)(=O)N(C(C)C)C(C)C)cn2)cc1OCC	-12%	2%	-8%
COc1cc(/C=N/NC(=O)c2ccc3c(c2)OCO3)ccc1O	8.9µM*	.	7.1µM*
CCN(CC)CCOC(=O)c1ccc(NC(=O)CCCN2C(=O)/C(=C\c3cccs3)SC2=S)cc1	11µM*	.	11µM*
Cc1cc(S(=O)(=O)NCc2ccccc2)ccc1OCC(=O)NCc1ccccn1	14%	.	-19%
FC(F)(F)c1cnc(/C=C/Nc2ccccc2Cl)c(Cl)c1	-5%	-4%	0%
Cc1[nH]n(-c2ccccc2)c(=O)c1C=Nc1ccc(S(N)(=O)=O)cc1	1%	.	-3%
O=C(CSc1nnc(CNC(=O)c2ccco2)o1)Nc1ccccc1	5%	0%	9%
CCOC(=O)N1CCC(N2C(=O)c3ccccc3C2Nc2ccc(S(=O)(=O)N3CCOCC3)cc2)CC1 (stereo not given)	10%	.	-5%
O=C(COc1ccc(S(=O)(=O)N2CCCC2)cc1)N1CCCCC1	13%	.	-5%
COc1ccccc1-c1nc(Nc2ccncc2)c2ccccc2n1	-32%	.	9%
